Results on one sequence are retold here after article PMC7862700, “An all-to-all approach to the identification of sequence-specific readers for epigenetic DNA modifications on cytosine”.

Holding throughout (experiment): DAPPL (digital affinity profiling via proximity ligation, sequencing); 10 mM Tris-HCl pH 7.5, 50 mM NaCl, 1 mM DTT, 4% glycerol, room temperature, 30 min; GST-TFs on glutathione beads, 16-mer random dsDNA library, 0.1% formaldehyde crosslink after washing; high values mean tight binding
Holding throughout (conditions): protein: recombinant; tags: N-terminal GST; dsDNA, one strand shown

The target in one experiment is T1, FLI1 (Homo sapiens, UniProt Q01543 1-452).
T1 sequence: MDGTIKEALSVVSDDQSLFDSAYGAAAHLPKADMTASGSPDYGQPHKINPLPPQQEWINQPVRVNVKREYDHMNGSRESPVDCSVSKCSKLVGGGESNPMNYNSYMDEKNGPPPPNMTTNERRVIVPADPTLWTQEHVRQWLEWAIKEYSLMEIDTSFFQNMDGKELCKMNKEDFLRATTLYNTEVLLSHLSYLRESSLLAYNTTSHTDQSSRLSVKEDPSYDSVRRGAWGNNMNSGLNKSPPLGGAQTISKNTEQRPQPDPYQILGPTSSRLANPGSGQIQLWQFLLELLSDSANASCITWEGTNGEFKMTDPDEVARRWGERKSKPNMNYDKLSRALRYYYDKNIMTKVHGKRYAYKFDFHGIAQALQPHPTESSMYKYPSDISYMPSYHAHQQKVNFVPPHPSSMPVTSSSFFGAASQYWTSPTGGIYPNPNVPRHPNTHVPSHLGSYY
A digest of the protocol:
(§1)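 Pools of DNA-barcoded human transcription factors, expressed in yeast as GST fusions on glutathione beads and combined with a tag-only sample, were incubated with 200 nmole of a 16-mer random double-stranded DNA library. Incubation took 30 min at room temperature in Tris/NaCl/DTT/glycerol buffer and was followed by washing, 0.1% formaldehyde crosslinking, proximity ligation (BsaI/T4 ligase, 1 h, 37 °C), PCR amplification and sequencing on an Illumina NextSeq500. Binding signal is the ratio of a hexamer's read frequency for a factor to its frequency for the tag-only sample.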

A further experiment concerns the target T2, ELK1 (Homo sapiens, UniProt P19419 1-428).
T2 sequence: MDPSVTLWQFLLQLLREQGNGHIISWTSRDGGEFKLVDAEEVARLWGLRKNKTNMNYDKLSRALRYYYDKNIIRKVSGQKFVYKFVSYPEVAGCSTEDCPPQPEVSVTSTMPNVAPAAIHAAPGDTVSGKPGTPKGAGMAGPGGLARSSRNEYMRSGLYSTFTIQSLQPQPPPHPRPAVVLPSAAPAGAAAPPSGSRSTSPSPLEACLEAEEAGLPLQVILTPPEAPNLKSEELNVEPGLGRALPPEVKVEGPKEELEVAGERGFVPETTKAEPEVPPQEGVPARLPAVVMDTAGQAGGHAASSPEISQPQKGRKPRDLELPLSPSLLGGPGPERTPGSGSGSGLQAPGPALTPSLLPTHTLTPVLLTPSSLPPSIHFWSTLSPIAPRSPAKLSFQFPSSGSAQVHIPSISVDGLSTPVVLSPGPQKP
A digest of the protocol: as §1

The next experiment addresses T3, GABPA (Homo sapiens, UniProt Q06546 1-454).
T3 sequence: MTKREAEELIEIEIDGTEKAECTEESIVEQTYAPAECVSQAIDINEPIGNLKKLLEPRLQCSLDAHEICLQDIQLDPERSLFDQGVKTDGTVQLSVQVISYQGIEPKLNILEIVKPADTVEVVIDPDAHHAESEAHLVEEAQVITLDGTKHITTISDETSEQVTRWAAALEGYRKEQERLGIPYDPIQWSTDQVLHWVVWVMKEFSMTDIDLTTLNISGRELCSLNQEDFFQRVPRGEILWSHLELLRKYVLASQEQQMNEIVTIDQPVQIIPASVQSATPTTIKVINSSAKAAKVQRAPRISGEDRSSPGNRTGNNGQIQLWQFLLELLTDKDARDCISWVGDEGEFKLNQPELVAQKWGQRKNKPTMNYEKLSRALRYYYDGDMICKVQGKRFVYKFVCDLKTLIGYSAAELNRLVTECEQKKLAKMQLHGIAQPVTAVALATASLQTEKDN
A digest of the protocol:
as §1

For the next experiment, the target named is T4, ERG (Homo sapiens, UniProt P11308 1-479).
T4 sequence: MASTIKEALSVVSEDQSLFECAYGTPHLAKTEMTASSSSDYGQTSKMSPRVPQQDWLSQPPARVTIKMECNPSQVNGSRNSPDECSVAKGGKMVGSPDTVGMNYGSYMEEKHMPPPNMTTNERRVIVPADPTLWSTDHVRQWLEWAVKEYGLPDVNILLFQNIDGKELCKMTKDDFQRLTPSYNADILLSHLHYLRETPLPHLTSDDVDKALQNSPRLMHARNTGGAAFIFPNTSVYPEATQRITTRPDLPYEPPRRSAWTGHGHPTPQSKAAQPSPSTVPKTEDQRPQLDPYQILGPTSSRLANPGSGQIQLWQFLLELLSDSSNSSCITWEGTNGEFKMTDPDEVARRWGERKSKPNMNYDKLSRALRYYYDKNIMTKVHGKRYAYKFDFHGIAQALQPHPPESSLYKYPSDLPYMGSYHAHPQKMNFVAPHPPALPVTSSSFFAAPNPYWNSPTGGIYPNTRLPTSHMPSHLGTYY
The method in brief:
as §1

The next experiment has as its target ELF1 (Homo sapiens, UniProt P32519 1-619). A digest of the protocol:
as §1

A further experiment concerns the target T5, EHF (Homo sapiens, UniProt Q9NZC4 1-300).
T5 sequence: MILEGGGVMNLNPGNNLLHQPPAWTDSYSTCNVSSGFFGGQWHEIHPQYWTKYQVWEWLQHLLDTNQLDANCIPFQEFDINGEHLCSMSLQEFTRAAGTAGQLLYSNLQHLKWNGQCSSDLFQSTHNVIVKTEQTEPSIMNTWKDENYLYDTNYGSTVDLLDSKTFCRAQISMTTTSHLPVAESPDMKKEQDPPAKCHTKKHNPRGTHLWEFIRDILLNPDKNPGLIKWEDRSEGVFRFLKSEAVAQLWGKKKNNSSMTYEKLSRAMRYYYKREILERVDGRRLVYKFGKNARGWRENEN
The method in brief: as §1

The target of a further experiment is SPI1 (Homo sapiens, UniProt P17947 1-270). The method in brief:
as §1

The next experiment has as its target SPIB (Homo sapiens, UniProt Q01892 1-262). The method in brief:
as §1

The target of a further experiment is T6, FEV (Homo sapiens, UniProt Q99581 1-238).
T6 sequence: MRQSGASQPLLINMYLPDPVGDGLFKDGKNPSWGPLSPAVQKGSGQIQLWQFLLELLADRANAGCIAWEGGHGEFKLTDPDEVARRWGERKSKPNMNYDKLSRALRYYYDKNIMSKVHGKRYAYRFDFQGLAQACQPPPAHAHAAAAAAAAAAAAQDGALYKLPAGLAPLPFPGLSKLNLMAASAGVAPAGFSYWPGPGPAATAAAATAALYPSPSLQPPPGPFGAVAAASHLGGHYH
A digest of the protocol: as §1

In the next experiment the target is ETV5 (Homo sapiens, UniProt P41161 1-510). A digest of the protocol: as §1
Sequence of ETV5 (P41161 whole entry): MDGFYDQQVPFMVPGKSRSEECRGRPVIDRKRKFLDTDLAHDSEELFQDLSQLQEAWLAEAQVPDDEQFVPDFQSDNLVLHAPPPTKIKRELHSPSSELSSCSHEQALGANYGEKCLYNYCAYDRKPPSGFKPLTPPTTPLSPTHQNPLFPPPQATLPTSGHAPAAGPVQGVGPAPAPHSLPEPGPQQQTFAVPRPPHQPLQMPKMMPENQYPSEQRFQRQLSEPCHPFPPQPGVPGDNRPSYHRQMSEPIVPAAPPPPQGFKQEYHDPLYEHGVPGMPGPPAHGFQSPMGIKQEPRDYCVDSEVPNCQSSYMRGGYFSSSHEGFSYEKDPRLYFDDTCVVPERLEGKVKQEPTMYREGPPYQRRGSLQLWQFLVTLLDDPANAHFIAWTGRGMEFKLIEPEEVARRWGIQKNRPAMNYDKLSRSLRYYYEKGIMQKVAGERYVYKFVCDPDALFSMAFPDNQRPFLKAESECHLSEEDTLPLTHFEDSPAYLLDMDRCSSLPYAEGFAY
The target in another experiment is T7, SPIC (Homo sapiens, UniProt Q8N5J4 1-248).
T7 sequence: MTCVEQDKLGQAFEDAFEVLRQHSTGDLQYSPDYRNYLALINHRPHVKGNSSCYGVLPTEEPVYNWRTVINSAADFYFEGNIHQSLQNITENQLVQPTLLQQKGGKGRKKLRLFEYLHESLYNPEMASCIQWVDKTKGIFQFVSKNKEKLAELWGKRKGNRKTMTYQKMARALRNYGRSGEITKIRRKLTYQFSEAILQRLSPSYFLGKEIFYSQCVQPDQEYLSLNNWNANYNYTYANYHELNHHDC
The method in brief:
as §1

Another experiment deals with ELF4 (Homo sapiens, UniProt Q99607 1-663). The method in brief: as §1
Sequence of ELF4 (Q99607 whole entry): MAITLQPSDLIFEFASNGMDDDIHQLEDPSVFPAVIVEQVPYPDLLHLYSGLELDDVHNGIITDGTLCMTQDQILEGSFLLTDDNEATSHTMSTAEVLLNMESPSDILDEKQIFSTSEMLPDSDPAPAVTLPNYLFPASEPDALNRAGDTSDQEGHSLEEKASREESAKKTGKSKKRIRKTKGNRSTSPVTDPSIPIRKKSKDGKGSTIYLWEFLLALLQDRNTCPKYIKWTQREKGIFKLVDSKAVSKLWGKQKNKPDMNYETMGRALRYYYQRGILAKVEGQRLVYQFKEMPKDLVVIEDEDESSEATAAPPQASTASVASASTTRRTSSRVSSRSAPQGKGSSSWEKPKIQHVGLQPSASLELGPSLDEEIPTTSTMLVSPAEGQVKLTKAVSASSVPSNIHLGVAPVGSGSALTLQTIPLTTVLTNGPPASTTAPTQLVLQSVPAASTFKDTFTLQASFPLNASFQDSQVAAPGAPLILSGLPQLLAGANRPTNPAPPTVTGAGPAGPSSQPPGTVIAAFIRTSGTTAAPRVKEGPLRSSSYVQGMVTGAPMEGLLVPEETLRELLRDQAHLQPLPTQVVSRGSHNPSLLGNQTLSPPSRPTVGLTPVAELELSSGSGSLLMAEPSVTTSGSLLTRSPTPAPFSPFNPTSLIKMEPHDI
A further experiment has as its target ETV1 (Homo sapiens, UniProt P50549 1-477). The method in brief: as §1
For the next experiment, the target named is T8, ERF (Homo sapiens, UniProt P50548 1-548).
T8 sequence: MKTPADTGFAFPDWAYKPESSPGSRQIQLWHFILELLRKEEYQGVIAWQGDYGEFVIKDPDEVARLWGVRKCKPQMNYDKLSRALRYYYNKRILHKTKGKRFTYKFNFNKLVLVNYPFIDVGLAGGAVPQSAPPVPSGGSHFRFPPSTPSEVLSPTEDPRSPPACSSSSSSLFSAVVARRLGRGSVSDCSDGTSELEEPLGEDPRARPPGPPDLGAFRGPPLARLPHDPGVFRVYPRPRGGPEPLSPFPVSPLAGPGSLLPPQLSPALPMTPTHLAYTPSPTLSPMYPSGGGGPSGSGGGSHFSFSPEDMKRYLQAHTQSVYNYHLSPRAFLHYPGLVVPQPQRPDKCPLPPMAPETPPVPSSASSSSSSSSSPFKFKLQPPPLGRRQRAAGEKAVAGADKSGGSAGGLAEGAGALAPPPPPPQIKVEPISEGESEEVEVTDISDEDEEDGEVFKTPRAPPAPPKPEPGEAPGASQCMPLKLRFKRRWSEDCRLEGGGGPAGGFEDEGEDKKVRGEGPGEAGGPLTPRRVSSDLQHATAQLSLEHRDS
The method in brief: as §1

A further experiment concerns the target T9, ETV3L (Homo sapiens, UniProt Q6ZN32 1-361).
T9 sequence: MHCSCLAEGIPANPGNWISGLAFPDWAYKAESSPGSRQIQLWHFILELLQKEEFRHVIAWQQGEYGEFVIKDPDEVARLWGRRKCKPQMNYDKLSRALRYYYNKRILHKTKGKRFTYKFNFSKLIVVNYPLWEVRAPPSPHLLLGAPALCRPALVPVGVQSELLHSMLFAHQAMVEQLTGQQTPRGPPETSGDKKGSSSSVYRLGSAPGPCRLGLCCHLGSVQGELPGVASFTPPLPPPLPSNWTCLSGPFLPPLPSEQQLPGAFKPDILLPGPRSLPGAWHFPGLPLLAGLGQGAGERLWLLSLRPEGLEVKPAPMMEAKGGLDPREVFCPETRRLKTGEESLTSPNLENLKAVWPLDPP
A digest of the protocol:
as §1

The target of a further experiment is T10, ETS2 (Homo sapiens, UniProt P15036 1-469).
T10 sequence: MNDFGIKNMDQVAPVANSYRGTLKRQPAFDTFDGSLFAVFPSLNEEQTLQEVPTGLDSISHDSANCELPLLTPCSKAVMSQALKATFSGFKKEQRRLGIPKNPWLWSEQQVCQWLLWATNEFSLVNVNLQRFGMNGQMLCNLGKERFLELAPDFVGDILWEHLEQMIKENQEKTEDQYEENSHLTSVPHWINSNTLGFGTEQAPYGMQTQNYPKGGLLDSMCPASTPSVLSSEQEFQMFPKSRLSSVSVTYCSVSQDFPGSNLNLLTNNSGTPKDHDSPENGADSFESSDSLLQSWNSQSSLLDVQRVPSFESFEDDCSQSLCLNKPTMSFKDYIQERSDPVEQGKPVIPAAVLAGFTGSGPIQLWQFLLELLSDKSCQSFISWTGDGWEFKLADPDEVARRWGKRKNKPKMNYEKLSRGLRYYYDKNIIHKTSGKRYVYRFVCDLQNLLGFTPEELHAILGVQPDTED
The method in brief:
as §1

The target of the next experiment is T11, SPDEF (Homo sapiens, UniProt O95238 1-335).
T11 sequence: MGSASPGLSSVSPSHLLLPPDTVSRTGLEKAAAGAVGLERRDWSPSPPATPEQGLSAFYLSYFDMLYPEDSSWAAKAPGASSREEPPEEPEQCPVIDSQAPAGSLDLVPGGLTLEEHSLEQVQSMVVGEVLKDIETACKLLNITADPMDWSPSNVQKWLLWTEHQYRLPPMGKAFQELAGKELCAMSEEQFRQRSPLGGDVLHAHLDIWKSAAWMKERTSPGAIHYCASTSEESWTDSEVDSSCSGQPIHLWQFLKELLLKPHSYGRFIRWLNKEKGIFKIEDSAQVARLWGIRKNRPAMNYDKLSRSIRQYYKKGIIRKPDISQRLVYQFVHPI
A digest of the protocol:
as §1

A further experiment addresses T12, ETV3 (Homo sapiens, UniProt P41162-2 1-143).
T12 sequence: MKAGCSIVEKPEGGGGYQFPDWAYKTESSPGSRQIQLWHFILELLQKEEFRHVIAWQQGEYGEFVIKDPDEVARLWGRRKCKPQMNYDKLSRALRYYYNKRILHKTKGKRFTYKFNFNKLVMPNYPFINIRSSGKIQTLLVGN
The method in brief: as §1

The target in a further experiment is ETV6 (Homo sapiens, UniProt P41212 1-452). The method in brief: as §1
Sequence of ETV6 (P41212 whole entry): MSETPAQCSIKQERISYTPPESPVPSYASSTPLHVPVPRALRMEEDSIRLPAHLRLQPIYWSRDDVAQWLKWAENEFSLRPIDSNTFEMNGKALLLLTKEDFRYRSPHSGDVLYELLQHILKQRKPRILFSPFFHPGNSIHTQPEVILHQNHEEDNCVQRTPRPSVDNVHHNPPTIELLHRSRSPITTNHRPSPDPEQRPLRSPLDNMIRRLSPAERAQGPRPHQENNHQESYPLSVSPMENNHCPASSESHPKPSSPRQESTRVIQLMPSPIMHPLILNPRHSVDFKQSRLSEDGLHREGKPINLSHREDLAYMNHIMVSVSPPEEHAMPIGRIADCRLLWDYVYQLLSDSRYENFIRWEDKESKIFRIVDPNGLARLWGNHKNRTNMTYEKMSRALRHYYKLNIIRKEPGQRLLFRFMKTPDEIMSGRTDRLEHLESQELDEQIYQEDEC

Sequence of ELF1 (P32519 whole entry): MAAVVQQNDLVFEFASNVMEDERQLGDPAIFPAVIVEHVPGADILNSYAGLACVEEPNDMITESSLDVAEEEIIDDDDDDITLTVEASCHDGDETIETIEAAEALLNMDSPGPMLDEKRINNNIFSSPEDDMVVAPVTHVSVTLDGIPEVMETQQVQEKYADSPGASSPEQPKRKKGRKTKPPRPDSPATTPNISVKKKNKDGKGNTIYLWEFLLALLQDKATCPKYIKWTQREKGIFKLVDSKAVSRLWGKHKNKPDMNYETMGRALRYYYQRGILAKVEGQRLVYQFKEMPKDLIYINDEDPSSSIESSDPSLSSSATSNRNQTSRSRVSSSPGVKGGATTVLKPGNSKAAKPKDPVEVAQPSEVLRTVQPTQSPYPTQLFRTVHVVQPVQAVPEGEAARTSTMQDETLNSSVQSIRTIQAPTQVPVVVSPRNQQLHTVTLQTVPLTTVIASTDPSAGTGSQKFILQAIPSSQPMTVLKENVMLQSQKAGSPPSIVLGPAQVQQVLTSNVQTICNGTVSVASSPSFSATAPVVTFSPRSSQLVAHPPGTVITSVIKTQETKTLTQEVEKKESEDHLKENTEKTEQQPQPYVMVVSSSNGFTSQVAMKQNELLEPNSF
Sequence of ETV1 (P50549 whole entry): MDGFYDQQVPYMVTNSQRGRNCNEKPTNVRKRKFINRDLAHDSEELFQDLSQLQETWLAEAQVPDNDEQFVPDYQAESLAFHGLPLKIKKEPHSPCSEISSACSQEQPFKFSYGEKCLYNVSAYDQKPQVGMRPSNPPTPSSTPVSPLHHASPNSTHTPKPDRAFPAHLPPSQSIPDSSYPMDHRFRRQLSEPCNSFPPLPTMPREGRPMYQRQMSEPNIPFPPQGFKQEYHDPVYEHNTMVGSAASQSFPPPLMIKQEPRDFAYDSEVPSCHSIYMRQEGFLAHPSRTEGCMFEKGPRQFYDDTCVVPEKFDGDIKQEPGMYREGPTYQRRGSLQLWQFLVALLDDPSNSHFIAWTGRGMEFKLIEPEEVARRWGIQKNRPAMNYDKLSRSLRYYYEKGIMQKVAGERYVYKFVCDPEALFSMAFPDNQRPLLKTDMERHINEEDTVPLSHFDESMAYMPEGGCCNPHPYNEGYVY
Sequence of SPIB (Q01892 whole entry): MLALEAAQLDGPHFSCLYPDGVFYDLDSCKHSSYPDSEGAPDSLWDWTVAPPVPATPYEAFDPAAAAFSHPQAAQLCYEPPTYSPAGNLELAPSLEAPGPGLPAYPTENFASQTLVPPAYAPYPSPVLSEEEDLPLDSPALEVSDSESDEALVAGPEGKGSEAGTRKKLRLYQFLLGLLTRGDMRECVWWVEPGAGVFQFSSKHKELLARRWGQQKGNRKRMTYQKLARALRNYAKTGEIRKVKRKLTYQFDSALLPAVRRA

For TGGACC, the binding signal with FLI1 is 1.11 fold enrichment (6-mer frequency, TF over GST control); with ELK1, 1.03 fold enrichment (6-mer frequency, TF over GST control); with GABPA, 1.09 fold enrichment (6-mer frequency, TF over GST control); with ERG, 1.04 fold enrichment (6-mer frequency, TF over GST control); with ELF1, 1.06 fold enrichment (6-mer frequency, TF over GST control); in the experiment with EHF, 1.1 fold enrichment (6-mer frequency, TF over GST control). Also, the binding signal in the experiment with SPI1 was 1.1 fold enrichment (6-mer frequency, TF over GST control); in the experiment with SPIB, 1.02 fold enrichment (6-mer frequency, TF over GST control); with FEV it was 1.17 fold enrichment (6-mer frequency, TF over GST control); with ETV5, 1.05 fold enrichment (6-mer frequency, TF over GST control); in the experiment with SPIC, 1.16 fold enrichment (6-mer frequency, TF over GST control); with ELF4 it was 1.06 fold enrichment (6-mer frequency, TF over GST control). The binding signal with ETV1 is 1.08 fold enrichment (6-mer frequency, TF over GST control); in the experiment with ERF, 1.11 fold enrichment (6-mer frequency, TF over GST control); with ETV3L, 1.13 fold enrichment (6-mer frequency, TF over GST control); with ETS2, 1.04 fold enrichment (6-mer frequency, TF over GST control); in the experiment with SPDEF, 1.05 fold enrichment (6-mer frequency, TF over GST control); in the experiment with ETV3 it was 1.04 fold enrichment (6-mer frequency, TF over GST control). For the same sequence, the binding signal with ETV6 was 1.08 fold enrichment (6-mer frequency, TF over GST control).
